Source: PubChem BioAssay (Tox21)
Records with an inconclusive call do not appear. Where a call stands in place of a potency, no number is given. Activity calls are given as the source filed them. Unless noted, calls follow the shape of the dose curve; as a rule, active = well fitted curve in the direction sought with a large enough effect in the repeat runs; inconclusive = weak or mixed curves; inactive = no such curve, though single readings can be large; an effect the other way counts as inactive or inconclusive.

Tests used:
[1] = qHTS assay to test for compound auto fluorescence at 535 nm (green) in HEK293 cells (AID 720680); details: green autofluorescence 485/535 nm; series mostly up to 46 µM
[2] = qHTS assay to test for compound auto fluorescence at 460 nm (blue) in HEK293 cell free culture (AID 720681); details: cell-free medium, autofluorescence 405/460 nm (blue); series mostly up to 46 µM
Summary of the method: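 Test compounds were pinned into cell-free culture medium (DMEM with 10% FBS) and fluorescence was read directly at Ex/Em 405/460 nm. Signals were expressed as fluorescence equivalents of triamterene, with DMSO vehicle as control.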

[3] = qHTS assay to test for compound auto fluorescence at 535 nm (green) in HEK293 cell free culture (AID 720682); details: cell-free medium, green autofluorescence 485/535 nm, hits give high values; series mostly up to 46 µM
Summary of the method: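 Compounds were pin-transferred into cell-free DMEM with 10% FBS, and green fluorescence was read at excitation 485 nm and emission 535 nm. Intensities were expressed as fluorescein-equivalent values.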

[4] = qHTS assay to test for compound auto fluorescence at 590 nm (red) in HEK293 cell free culture (AID 720683); details: cell-free medium autofluorescence, Ex540/Em590 red; series mostly up to 46 µM
Summary of the method: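 Tox21 10K library compounds were pinned into cell-free DMEM with 10% FBS and fluorescence was read at excitation 540 nm. Activity is expressed as Rose Bengal sodium equivalency.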

[5] = qHTS assay to test for compound auto fluorescence at 590 nm (red) in HepG2 cell free culture (AID 720684); details: cell-free medium autofluorescence, red 540/590 nm; series mostly up to 46 µM
Summary of the method: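 Measured in medium alone (MEM containing 10% FBS) following pintool addition of compound; emission at 590 nm with 540 nm excitation, referenced to Rose Bengal sodium.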

[6] = qHTS assay to test for compound auto fluorescence at 460 nm (blue) in HepG2 cell free culture (AID 720685); details: Cell-free culture medium, blue autofluorescence 405/460 nm; series mostly up to 46 µM
Summary of the method: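 Compound (23 nL) or DMSO pinned into cell-free MEM with 10% FBS; blue fluorescence read at 405/460 nm excitation/emission, expressed as auto-fluorescence equivalency to triamterene.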

[7] = qHTS assay to test for compound auto fluorescence at 535 nm (green) in HepG2 cell free culture (AID 720686); details: Cell-free medium, green autofluorescence 485/535 nm; series mostly up to 46 µM
[8] = qHTS assay to test for compound auto fluorescence at 460 nm (blue) in HepG2 cells (AID 720687); details: autofluorescence 405/460 nm, 1 h; series mostly up to 46 µM
Summary of the method: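 Cells (2,000/well in MEM with 10% FBS) attached overnight at 37 C, then were exposed to compound or DMSO for 1 hr at 37 C, 5% CO2. Fluorescence read at Ex/Em 405/460 nm, expressed as triamterene-equivalent signal.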

[9] = molecular target: Glucocorticoid receptor (Homo sapiens) (UniProt P04150); experiment: qHTS assay to identify small molecule agonists of the glucocorticoid receptor (GR) signaling pathway (AID 720691; active = well fitted activation curve with a large enough effect in the signal ratio in the repeat runs, not every such curve was filed as active; the % refers to the signal ratio); details: GR-bla HeLa, beta-lactamase reporter ratio, 18 h; activation: at 62.4 µM (top of the series)
Sequence of Glucocorticoid receptor (Homo sapiens) (P04150 whole entry, looked up): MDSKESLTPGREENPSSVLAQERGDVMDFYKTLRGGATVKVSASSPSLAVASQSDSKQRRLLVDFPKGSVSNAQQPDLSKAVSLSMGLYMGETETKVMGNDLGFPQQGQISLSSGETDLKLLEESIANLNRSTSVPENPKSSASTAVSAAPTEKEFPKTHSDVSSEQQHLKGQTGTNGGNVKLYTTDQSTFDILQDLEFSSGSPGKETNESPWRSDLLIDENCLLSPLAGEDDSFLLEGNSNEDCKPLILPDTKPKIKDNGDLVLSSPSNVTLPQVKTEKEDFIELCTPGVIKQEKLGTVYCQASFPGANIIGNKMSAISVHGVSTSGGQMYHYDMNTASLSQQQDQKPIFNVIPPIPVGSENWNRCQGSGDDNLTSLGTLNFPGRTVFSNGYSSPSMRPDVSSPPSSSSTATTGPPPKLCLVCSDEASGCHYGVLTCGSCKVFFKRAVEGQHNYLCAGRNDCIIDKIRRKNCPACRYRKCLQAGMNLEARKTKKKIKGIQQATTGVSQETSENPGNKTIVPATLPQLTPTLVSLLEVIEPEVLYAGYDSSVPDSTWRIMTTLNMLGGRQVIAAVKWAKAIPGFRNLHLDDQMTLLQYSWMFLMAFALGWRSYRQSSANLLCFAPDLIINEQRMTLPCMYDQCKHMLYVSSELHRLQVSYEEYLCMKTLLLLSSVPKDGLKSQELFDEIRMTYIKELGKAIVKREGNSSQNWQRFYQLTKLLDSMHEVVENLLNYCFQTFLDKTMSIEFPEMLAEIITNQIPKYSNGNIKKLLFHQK
Summary of the method: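 Beta-lactamase reporter activity, read as fluorescence intensity, was measured in GR-bla HeLa cells exposed to compounds for 18 h at 37 C and then loaded with LiveBLAzer B/G FRET substrate for 2 h at room temperature.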

[10] = molecular target: Glucocorticoid receptor (Homo sapiens) (UniProt P04150); experiment: qHTS assay to identify small molecule antagonists of the glucocorticoid receptor (GR) signaling pathway (AID 720692; active = well fitted inhibition curve with a large enough effect in the signal ratio in the repeat runs, not every such curve was filed as active; the % refers to the signal ratio); details: GR-bla HeLa, beta-lactamase FRET ratio, dexamethasone-stimulated, 18 h; series mostly up to 58.5 µM
Summary of the method: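 Fluorescence from cleaved LiveBLAzer B/G FRET substrate reports GRE-driven beta-lactamase in HeLa cells; compounds are tested against 5 nM dexamethasone (final) over 18 h at 37 C, substrate incubation 2 h at room temperature.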

[11] = qHTS assay to identify small molecule antagonists of the glucocorticoid receptor (GR) signaling pathway - cell viability counter screen (AID 720693); details: GR-bla HeLa viability, CellTiter-Glo luminescence, 18 h, with 5 nM dexamethasone present; series mostly up to 58.5 µM; also: nearly all actives have a fitted effect of over 55% in size
[12] = qHTS assay for identifying genotoxic compounds that show differential cytotoxicity against isogenic chicken DT40 cell lines with known DNA damage response pathways - wild type cell line (AID 743012); details: DT40 wild type chicken cells viability, CellTiter-Glo, 40 h; series mostly up to 68.4 µM; also: nearly all actives have a fitted effect of over 60% in size; also: potency is read from the fitted curve at half-maximal effect
Summary of the method: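 Quantitative HTS on parental DT40 cells: 40 h compound treatment at 37 C/5% CO2, with viability then determined by CellTiter-Glo luminescence. Values serve as the DNA repair-proficient reference for differential cytotoxicity.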

[13] = qHTS assay for identifying genotoxic compounds that show differential cytotoxicity against isogenic chicken DT40 cell lines with known DNA damage response pathways - Rev3 mutant cell line (AID 743014); details: chicken DT40 Rev3-/- viability, CellTiter-Glo, 40 h; series mostly up to 68.4 µM; also: nearly all actives have a fitted effect of over 55% in size; also: potency is read from the fitted curve at half-maximal effect
[14] = qHTS assay for identifying genotoxic compounds that show differential cytotoxicity against isogenic chicken DT40 cell lines with known DNA damage response pathways - Rad54/Ku70 mutant cell line (AID 743015); details: DT40 Rad54/Ku70 mutant viability, CellTiter-Glo, 40 h; series mostly up to 66.8 µM; also: nearly all actives have a fitted effect of over 60% in size; also: potency is read from the fitted curve at half-maximal effect
[15] = qHTS assay to identify small molecule antagonists of the androgen receptor (AR) signaling pathway - cell viability counter screen (AID 743033; also: nearly all actives have a fitted effect of over 45% in size); details: AR-bla HEK293 viability, CellTiter-Glo luminescence, 16 h; series mostly up to 58.5 µM
[16] = molecular target: Androgen receptor (Homo sapiens) (UniProt P10275); experiment: qHTS assay to identify small molecule agonists of the androgen receptor (AR) signaling pathway (AID 743036; active = well fitted activation curve with a large enough effect in the signal ratio in the repeat runs, with a control signal flat, not every such curve was filed as active; the % refers to the signal ratio); details: HEK293 AR-UAS-bla GripTite, beta-lactamase FRET ratio, 16 h; series mostly up to 62.4 µM
Sequence of Androgen receptor (Homo sapiens) (P10275 whole entry, looked up): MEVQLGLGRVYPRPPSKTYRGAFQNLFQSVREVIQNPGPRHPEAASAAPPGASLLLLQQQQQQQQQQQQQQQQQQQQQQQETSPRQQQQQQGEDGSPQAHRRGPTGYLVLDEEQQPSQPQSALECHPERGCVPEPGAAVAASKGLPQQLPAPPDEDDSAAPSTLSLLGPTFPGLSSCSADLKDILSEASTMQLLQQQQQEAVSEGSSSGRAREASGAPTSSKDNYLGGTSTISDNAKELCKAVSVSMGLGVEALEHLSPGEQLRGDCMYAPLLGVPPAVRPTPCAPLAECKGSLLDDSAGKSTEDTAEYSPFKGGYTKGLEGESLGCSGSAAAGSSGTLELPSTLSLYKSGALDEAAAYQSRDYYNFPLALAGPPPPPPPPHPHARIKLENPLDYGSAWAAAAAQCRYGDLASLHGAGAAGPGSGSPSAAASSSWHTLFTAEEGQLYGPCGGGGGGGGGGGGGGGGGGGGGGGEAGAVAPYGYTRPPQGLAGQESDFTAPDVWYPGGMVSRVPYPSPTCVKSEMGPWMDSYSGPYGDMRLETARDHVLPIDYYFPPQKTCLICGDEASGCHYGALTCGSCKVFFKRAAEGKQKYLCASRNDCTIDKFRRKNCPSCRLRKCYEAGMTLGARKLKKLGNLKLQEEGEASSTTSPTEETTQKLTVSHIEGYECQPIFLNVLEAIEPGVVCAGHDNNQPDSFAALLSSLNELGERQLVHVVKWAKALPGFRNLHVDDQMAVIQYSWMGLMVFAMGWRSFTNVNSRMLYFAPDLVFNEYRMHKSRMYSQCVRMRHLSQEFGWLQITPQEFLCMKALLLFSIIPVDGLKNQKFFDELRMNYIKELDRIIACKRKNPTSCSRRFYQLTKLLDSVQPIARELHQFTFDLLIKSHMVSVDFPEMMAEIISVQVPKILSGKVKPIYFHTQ
Summary of the method: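 Activation was read as beta-lactamase FRET signal from LiveBLAzer B/G substrate, added for 2 h at room temperature. Before that, GeneBLAzer AR-UAS-bla GripTite (HEK293) cells had 16 h compound exposure at 37C.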

[17] = molecular target: Androgen receptor (Homo sapiens) (UniProt P10275); experiment: qHTS assay to identify small molecule agonists of the androgen receptor (AR) signaling pathway using the MDA cell line (AID 743040; also: nearly all actives have a fitted effect of over 20% in size; also: potency is read from the fitted curve at half-maximal effect); details: MDA-kb2 AR-luc cells, MMTV luciferase, 16 h; series mostly up to 70.3 µM
Summary of the method: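 Luminescence from ONE-Glo, read after 30 min at room temperature, reflects MMTV-driven luciferase in MDA-kb2 cells (AR- and GR-responsive). Treatment lasted 16 h at 37C, 0% CO2.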

[18] = qHTS assay to identify small molecule antagonists of the androgen receptor (AR) signaling pathway using the MDA cell line - cell viability counter screen (AID 743041; also: nearly all actives have a fitted effect of over 45% in size); details: MDA-kb2 viability, CellTiter-Fluor, 16 h, cells co-treated with R1881 androgen agonist; series mostly up to 70.3 µM
Summary of the method: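 Viability counter screen run alongside the AR antagonist reporter: cells seeded 5 h before compound, R1881 added, 16 h incubation at 37C without CO2, fluorescent CellTiter-Fluor signal quantified.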

[19] = molecular target: Androgen receptor (Homo sapiens) (UniProt P10275); experiment: qHTS assay to identify small molecule antagonists of the androgen receptor (AR) signaling pathway using the MDA cell line (AID 743042; also: nearly all actives have a fitted effect of over 55% in size); details: MDA-kb2 AR-luc, MMTV luciferase, R1881 antagonist, 16 h; series mostly up to 70.3 µM
Summary of the method: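 MDA-kb2 cells (human breast carcinoma, stably carrying an MMTV-luciferase reporter responsive to AR and GR) were plated at 3,000 cells/well and preincubated 5 hr at 37C, then given compound plus R1881 agonist for 16 h. ONE-Glo luminescence was read.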

[20] = molecular target: Androgen receptor (Homo sapiens) (UniProt P10275); experiment: qHTS assay to identify small molecule antagonists of the androgen receptor (AR) signaling pathway (AID 743035; active = well fitted inhibition curve with a large enough effect in the signal ratio in the repeat runs, not every such curve was filed as active; the % refers to the signal ratio); details: HEK293 AR-UAS-bla, R1881-stimulated, beta-lactamase FRET, 16 h; series mostly up to 58.5 µM
Summary of the method: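 Cell line: GeneBLAzer AR-UAS-bla GripTite (HEK293). Stimulus: R1881 added after compound. Exposure: 16 h, 37C, 5% CO2. Readout: LiveBLAzer B/G FRET fluorescence after 2 h at room temperature.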

Compound | outcome [1] | Potency [2] | outcome [3] | outcome [4] | outcome [5] | Potency [6] | Potency [7] | Potency [8] | Potency [9] | Potency [10] | Potency [11] | Potency [12] | Potency [13] | Potency [14] | Potency [15] | Potency [16] | Potency [17] | Potency [18] | Potency [19] | Potency [20]
O=C(CCCN1CCN2CCCC2C1)c1ccc(F)cc1 (stereo not drawn) | inactive | inactive | inactive | inactive | inactive | inactive | inactive | inactive | inactive | inactive | inactive | 11.9 µM (active) | 2.11 µM (active) | 8.41 µM (active) | inactive |  |  |  |  | 
COc1ccc([C@@H]2CC(=O)c3c(O)cc(O[C@@H]4O[C@H](CO[C@@H]5O[C@@H](C)[C@H](O)[C@@H](O)[C@H]5O)[C@@H](O)[C@H](O)[C@H]4O)cc3O2)cc1O | inactive | inactive | inactive | inactive | inactive | inactive | inactive | inactive | inactive | inactive | inactive | inactive | inactive | inactive | inactive | inactive | inactive | inactive | inactive | 
C[N+](C)(C)CCOP(=O)(O)OP(=O)([O-])OC[C@H]1O[C@@H](n2ccc(N)nc2=O)[C@H](O)[C@@H]1O | inactive | inactive | inactive | inactive | inactive | inactive | inactive | inactive | inactive | inactive | inactive | inactive | inactive | inactive | inactive | inactive |  | inactive | inactive | inactive
CCN(CC)CCOC[C@H]1O[C@@H](O)[C@H](OCCN(CC)CC)[C@@H](O)[C@@H]1O | inactive | inactive | inactive | inactive | inactive | inactive | inactive | inactive | inactive | inactive | inactive | inactive | inactive | inactive | inactive |  |  | inactive |  | 
O=C(O)COc1ccc(C(=O)c2cccs2)c(Cl)c1Cl | inactive | inactive | inactive | inactive | inactive | inactive | inactive | inactive | inactive | inactive | inactive | inactive | inactive | inactive | inactive |  | inactive |  | inactive | inactive
NC[C@@H]1CC[C@@H](N)[C@@H](O[C@H]2[C@H](O)[C@@H](O[C@H]3O[C@H](CO)[C@@H](O)[C@H](N)[C@H]3O)[C@H](N)C[C@@H]2N)O1 | inactive | inactive | inactive | inactive | inactive | inactive | inactive | inactive | inactive | inactive | inactive | inactive | inactive | inactive |  | inactive | 29.8 µM (active) | inactive | inactive | inactive
C=C1[C@@H]2CC[C@@H](C2)C1(C)C | inactive | inactive | inactive | inactive | inactive | inactive | inactive | inactive | inactive | inactive | inactive | inactive | inactive | inactive | inactive |  |  |  |  | 
NC(N)=NCC1COC2(CCCCC2)O1 (stereo not drawn) | inactive | inactive | inactive | inactive | inactive | inactive | inactive | inactive | inactive | inactive | inactive | inactive | inactive | inactive | inactive |  | inactive | inactive | inactive | inactive
CCCCCCCC1CCC(=O)O1 (stereo not drawn) | inactive | inactive | inactive | inactive | inactive | inactive | inactive | inactive |  |  |  |  |  |  |  |  |  |  |  | 
N[C@@H](Cc1cnc[nH]1)C(=O)O | inactive | inactive | inactive | inactive | inactive | inactive | inactive | inactive | inactive | inactive | inactive | inactive |  | inactive | inactive | inactive | inactive | inactive | inactive | inactive
CCN(CC)CC#CCOC(=O)C(O)(c1ccccc1)C1CCCCC1 (stereo not drawn) | inactive | inactive | inactive | inactive | inactive | inactive | inactive | inactive | inactive | inactive | inactive | 11.9 µM (active) | 13.3 µM (active) | 26.6 µM (active) | inactive |  |  | inactive |  | 
CC(C)C[C@H](NC(=O)[C@@H](COC(C)(C)C)NC(=O)[C@H](Cc1ccc(O)cc1)NC(=O)[C@H](CO)NC(=O)[C@H](Cc1c[nH]c2ccccc12)NC(=O)[C@H](Cc1cnc[nH]1)NC(=O)[C@@H]1CCC(=O)N1)C(=O)N[C@@H](CCCN=C(N)N)C(=O)N1CCC[C@H]1C(=O)NNC(N)=O | inactive | inactive | inactive | inactive | inactive | inactive | inactive | inactive | inactive | inactive | inactive | inactive | inactive | inactive | inactive |  |  |  |  | 
